Source: PubChem
Rows were chosen to be rich in hits. Some 2.6% of all compounds tested hit in one or more screens of this group.
Cruzain Triton – inhibitors of Trypanosoma cruzi cruzain with detergent; purified cruzain, Z-FR-AMC fluorescence, 0.01% Triton; actives 0.43% (n = 200,000); P25779; Potency, µM, for the others: max response, negative = inhibition, usual class: inhibitors; AID 1478;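 note: plate controls were neutral wells for no effect and buffer without enzyme for full effect; nearly all actives have a fitted effect of over 40% in size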
Target sequence (P25779 123-467 limits assumed): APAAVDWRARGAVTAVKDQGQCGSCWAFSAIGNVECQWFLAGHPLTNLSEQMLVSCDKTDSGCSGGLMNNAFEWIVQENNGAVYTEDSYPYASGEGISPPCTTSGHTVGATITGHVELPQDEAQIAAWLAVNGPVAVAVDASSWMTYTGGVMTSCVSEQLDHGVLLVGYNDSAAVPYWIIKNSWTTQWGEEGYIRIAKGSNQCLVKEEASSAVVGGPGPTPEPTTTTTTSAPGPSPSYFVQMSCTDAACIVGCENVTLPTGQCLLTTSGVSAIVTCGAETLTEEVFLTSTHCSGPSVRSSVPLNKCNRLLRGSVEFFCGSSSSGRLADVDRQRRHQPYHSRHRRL
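Detergent-containing run (0.01% Triton X-100) in acetate buffer pH 5.5 with 5 mM DTT: enzyme at 1.5 nM final, 15 min compound preincubation at room temperature, then 2 uM Z-FR-AMC substrate. Activity taken as 60 s fluorescence increase at 360/450 nm.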
Cruzain noTriton – blocks cruzain activity in detergent-free assay; P25779; purified cruzain, Z-FR-AMC fluorescence, no detergent; Potency, µM, inactives show max response, negative = inhibition, most hits filed as inhibitors; actives 2.3% (n = 200,000); AID 1476;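 note: plate controls were enzyme without inhibitor for no effect and buffer without enzyme for full effect; nearly all actives have a fitted effect of over 40% in size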
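Detergent-free condition (0.00005% Triton X-100) in acetate buffer pH 5.5 with DTT. 1.5 nM enzyme and compound were pre-mixed 15 min, then 2 uM Z-FR-AMC substrate added; reaction progress from fluorescence change between first and third reads (60 s).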
An asterisk follows results filed as active; ? = inconclusive. Calls come from the whole dose curve; as a rule, active = well fitted curve in the direction sought with a large enough effect; inconclusive = small, poorly fitted or top-dose-only effect, or another doubt; inactive = no such curve, though single readings can be large; an effect the other way counts as inactive or inconclusive. Potency is the fitted concentration of half-maximal effect.

SMILES	Cruzain Triton	Cruzain noTriton
CCOc1ccc(C(=O)NCC(=O)OCC(=O)c2ccc3c(c2)-c2ccccc2C3)cc1	-13%	?
COc1ccc(NC(=O)c2c(NCc3cccc(OC)c3)sc3c2CCC3)cc1	-1%	-7%
Cc1ccc(Cc2cnc(N3C(=N)SC(c4ccccc4)C3=O)s2)cc1 (stereo not drawn)	0%	?
Cc1ccc(-n2c(SCC(=O)N/N=C/c3c(C)nn(-c4ccccc4)c3C)nc3ccccc3c2=O)cc1	-3%	-6%
Cc1ccc(NC(=O)c2ccc(Nc3c([N+](=O)[O-])cc([N+](=O)[O-])cc3[N+](=O)[O-])cc2)cc1	-8%	?
CC(=O)Nc1ccc(NC(=O)c2cc3sccc3n2Cc2ccc(Cl)cc2)cc1	-1%	?
Cc1ccc(NC(=O)c2ccc(N/N=C/c3cccc(O)c3)c([N+](=O)[O-])c2)cc1	0%	10µM*
CCOC(=O)c1c(NC(=O)CCCOc2ccc(Cl)cc2)sc2c1CCC2	-3%	-7%
O=C(CSc1nc(C2CC2)nc2ccccc12)N1c2ccccc2Sc2ccccc21	-5%	25µM*
O=c1c(O)c(-c2ccccc2)oc2ccc3occc3c12	-1%	-5%
COc1ccc(N(C(=O)c2cccc(C)c2)S(=O)(=O)c2ccc(Cl)cc2)cc1	-3%	-30%
Cc1cc(Br)ccc1NC(=O)c1ccccc1-c1ccccc1	-8%	10%
CCn1ccc2cc(S(=O)(=O)N3CCC(C(=O)NCCc4ccccc4)CC3)ccc21	-2%	2%
Cc1ccccc1NC(=O)COC(=O)/C=C/c1cccc(C(F)(F)F)c1	0%	25µM*
COc1ccc(S(=O)(=O)NCCc2sc(-c3cccc(C)c3)nc2C)cc1	-9%	-5%
CCOC(=O)c1ccc(NC(=O)c2cnc(N3CCCC3)nc2C)cc1	-5%	12%
COc1ccc(C(=O)c2c(N)c(-c3nc(-c4ccc5c(c4)OCO5)cs3)c3ccccn23)cc1	-4%	?
Cc1ccc(N2CCN(S(=O)(=O)c3ccc4[nH]c5c(c4c3)CCCCC5)CC2)c(C)c1	3%	3.2µM*
CC(C)NC(=O)N1CC[C@@]2(CCCN(C(=O)Oc3ccccc3)C2)C1	3%	7%
COc1ccc(OC)c(Nc2nc(-c3sc(NC(=O)CC(C)C)nc3C)cs2)c1	-1%	-29%
CC(CNC(=O)CCCn1c(=O)c2cccn2c2ccc(F)cc21)c1ccccc1 (stereo not drawn)	-3%	16µM*
Cc1ccc(C(=O)COC(=O)C(Cc2c[nH]c3ccccc23)NC(=O)c2ccc(C(C)(C)C)cc2)cc1 (stereo not drawn)	2%	10µM*
COc1cc(/C=N/NC(N)=S)ccc1OC(=O)c1ccc(C)cc1	4.5µM*	2.5µM*
COc1ccc(CNC(=O)Cc2csc3nc(-c4ccc(F)cc4)cn23)cc1	-2%	-18%
COc1ccc(Nc2nc3ccccc3n3c(N)nnc23)cc1	-5%	-2%
SMILES	Cruzain Triton	Cruzain noTriton
COc1ccc(C2C(C(=O)Nc3ccc(C)cc3C)=C(C)Nc3nc(SC)nn32)cc1OC (stereo not drawn)	0%	-4%
CC(=O)NC(Cc1c[nH]c2ccccc12)C(=O)OCC(=O)Nc1cc(C)on1 (stereo not drawn)	-2%	-1%
CCc1ccc(C(=O)NC(Cc2c[nH]c3ccccc23)C(=O)OCC(=O)c2ccc(Br)cc2)cc1 (stereo not drawn)	-5%	16µM*
CCN(C(=O)Cn1nc(Cc2ccncc2)c2ccccc2c1=O)c1cccc(C(F)(F)F)c1	-4%	19%
CCOc1ccc(CCNC(=O)Cn2nnc(-c3ccccc3)n2)cc1OCC	-5%	20%
O=C(CSc1ccc(-c2cccs2)nn1)Nc1cccc(F)c1	-8%	2%
Cc1c(CC=C(Cl)Cl)c(=O)[nH]c2c(C)cccc12	0%	2.5µM*
O=C(NCc1nc2ccccc2[nH]1)c1ccco1	-1%	-7%
COc1ccc(C)c2sc(N(Cc3cccnc3)C(=O)CCc3ccccc3)nc12	-2%	24%
CCOC(=O)Cn1c(=NC(=O)c2sc3ccccc3c2Cl)sc2cc(S(N)(=O)=O)ccc21	-7%	7.9µM*
CCCc1cc(=O)oc2c(C)c3c(cc12)CN(CCc1ccc(Cl)cc1)CO3	-3%	-6%
COc1ccc(OCC(=O)Nc2cc(-c3cccc(Cl)c3)nn2-c2ccccc2)cc1	1%	-4%
Cc1ccccc1NC(=O)c1ccc(N/N=C/c2ccccc2O)c([N+](=O)[O-])c1	0%	10µM*
CCOc1cccc(C(=O)Nc2ccc(N3CCN(S(C)(=O)=O)CC3)cc2)c1	5%	2%
COc1cc(/C=C2/C(=N)N3C=CSC3=NC2=O)ccc1OCCCOc1c(C)cccc1C	-1%	-8%
CN(C)S(=O)(=O)c1cccc(NC(=O)COC(=O)c2ccc(Br)o2)c1	-2%	1%
CC(C)(C)c1ccc(C(=O)NC(Cc2c[nH]c3ccccc23)C(=O)OCC(=O)c2ccc(Br)cc2)cc1 (stereo not drawn)	-4%	10µM*
CSc1cc(-c2ccc(Cl)cc2)n(Cc2ccccc2)c(=O)c1C#N	1%	25µM*
Cc1ccc(C)c(N(C)S(=O)(=O)c2ccc3[nH]cc(C(=O)NC4CCCC4)c(=O)c3c2)c1	0%	16%
CCc1ccc(C2CC(=O)c3c([nH]c(C(=O)OCC4CCCCC4)c3C)C2)cc1 (stereo not drawn)	-1%	-3%
CCSc1nnc(NC(=O)COc2cccc3ccccc23)s1	-8%	13µM*
Cc1noc(C)c1-c1cc(NC2CCNCC2)ncn1	4%	8%
CC1CCc2c(sc(NC(=O)Cc3ccccc3)c2C(=O)Nc2ccc(Cl)cc2)C1 (stereo not drawn)	0%	16%
CC(C)NC(=O)c1cc2cc([N+](=O)[O-])ccc2s1	2%	9%
CCn1c(CCNC(=O)c2ccc(OC)c(OC)c2)nc2ccccc21	-3%	-1%
SMILES	Cruzain Triton	Cruzain noTriton
COC(CNC(=O)c1ccc2nc(-c3cccs3)c(-c3cccs3)nc2c1)OC	-12%	29%
Nc1c(C(=O)NC2CCCC2)sc2nc(-c3cccs3)ccc12	-4%	25µM*
O=C(Oc1oc(-c2ccco2)nc1C=Nc1ccccc1)c1ccco1	14µM*	16µM*
CCOc1ccc(C(=O)N2CCC(c3nnc(-c4ccccc4OC)o3)CC2)cc1	0%	?
CCOC(=O)N1CCN(C(=O)CS(=O)(=O)c2cn(Cc3ccccc3C)c3ccccc23)CC1	1%	-4%
COc1ccc(-c2cc(C(=O)Nc3ccc(C)cc3)no2)cc1	1%	20µM*
CC(=O)c1ccc2c(c1)C1C(Cl)C(Sc3ccccc3[N+](=O)[O-])CC1C(c1ccccc1)N2 (stereo not drawn)	-6%	4µM*
CCc1ccc(NC(=O)CSc2ccc3nnc(CCNS(=O)(=O)c4ccc(OC)cc4)n3n2)cc1	-3%	?
O=[N+]([O-])c1ccc(N2CCCC2)cc1N/N=C1\CN2CCC1CC2	?	25µM*
Cc1ccc2c(nc3s/c(=C/c4cccs4)c(=O)n32)c1C	-2%	16µM*
